# Publication PMC4336329 (PLoS ONE, 2015)
# Hit rate of the full screen: of about 310,000 compounds, about 14,000 (4.5%) showed an effect of 50% or more. The effect is printed as a negative number. The sample as a whole holds a higher share of strong results than the screen did.
# Molecular target: human ether-à-go-go-related gene (hERG) potassium channel (human, UniProt Q12809)
# Test: primary screen, population patch clamp on CHO cells stably expressing hERG; higher = less effect of the substance
# 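Also: peak tail current of the secondary pulse compared with the same well before compound.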
# Sequence of human ether-à-go-go-related gene (hERG) potassium channel (Q12809 whole entry, looked up): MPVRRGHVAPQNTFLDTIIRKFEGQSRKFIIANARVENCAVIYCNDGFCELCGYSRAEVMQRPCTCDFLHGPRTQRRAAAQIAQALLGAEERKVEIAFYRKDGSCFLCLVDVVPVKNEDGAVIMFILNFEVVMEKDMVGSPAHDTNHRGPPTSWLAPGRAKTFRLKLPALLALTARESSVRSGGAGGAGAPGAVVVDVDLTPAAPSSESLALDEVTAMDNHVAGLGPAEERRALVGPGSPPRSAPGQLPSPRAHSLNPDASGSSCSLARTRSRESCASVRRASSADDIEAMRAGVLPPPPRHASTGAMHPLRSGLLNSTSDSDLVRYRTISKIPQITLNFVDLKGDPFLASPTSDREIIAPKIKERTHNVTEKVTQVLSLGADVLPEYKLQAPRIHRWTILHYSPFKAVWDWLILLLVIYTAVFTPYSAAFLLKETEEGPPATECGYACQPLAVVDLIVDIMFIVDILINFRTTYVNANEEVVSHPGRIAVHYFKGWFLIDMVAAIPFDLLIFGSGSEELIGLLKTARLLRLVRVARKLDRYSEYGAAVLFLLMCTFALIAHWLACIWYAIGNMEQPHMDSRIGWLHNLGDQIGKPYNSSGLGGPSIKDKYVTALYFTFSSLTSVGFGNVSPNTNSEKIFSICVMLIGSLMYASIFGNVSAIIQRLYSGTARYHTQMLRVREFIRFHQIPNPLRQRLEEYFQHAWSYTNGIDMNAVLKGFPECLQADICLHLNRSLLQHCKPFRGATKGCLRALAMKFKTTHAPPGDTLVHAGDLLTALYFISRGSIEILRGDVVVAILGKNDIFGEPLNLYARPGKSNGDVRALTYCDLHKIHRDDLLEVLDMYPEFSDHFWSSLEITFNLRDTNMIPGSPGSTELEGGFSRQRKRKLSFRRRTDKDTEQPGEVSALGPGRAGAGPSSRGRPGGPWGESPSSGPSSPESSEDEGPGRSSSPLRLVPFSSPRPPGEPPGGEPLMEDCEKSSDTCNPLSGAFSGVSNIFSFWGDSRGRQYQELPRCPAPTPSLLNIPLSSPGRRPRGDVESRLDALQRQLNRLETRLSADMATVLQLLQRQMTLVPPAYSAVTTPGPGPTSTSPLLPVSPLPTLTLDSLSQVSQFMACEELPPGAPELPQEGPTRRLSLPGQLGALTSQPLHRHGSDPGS
row,SMILES,"hERG current change (%, negative = inhibition) at 10uM [%]"
1,Cc1ccc(C(=O)Nc2cccc(C(F)(F)F)c2)cc1NC(=O)c1csc(-c2ccncc2)n1,-62.5
2,COc1ccc(C2=Nn3c(nnc3-c3ccc(OC)cc3)SC2)cc1,-55
3,N=c1c(C(=O)NCCN2CCOCC2)cc2c(=O)n3ccccc3nc2n1CCCN1CCOCC1,-4.43
4,CCOc1ccc(CCNC(=O)COC(=O)C2CC2)cc1OCC,3.41
5,CCOC(=O)C1CCCCN1S(=O)(=O)c1cc2c(cc1C)NC(=O)CO2 (stereo not shown),-19.8
6,O=C(OCC(=O)N1CCN(C(=O)c2ccco2)CC1)c1cn(-c2ccccc2)nc1-c1ccccc1,-67
7,O=C1CSC(c2ccc(Cl)c(Cl)c2)N1c1nccs1 (stereo not shown),-1.93
8,Cc1cc(C(C)(C)C)ccc1OCCN(C)C,-7.47
9,CN1CCN(c2ccc(NC(=O)CN3CCOCC3)cc2F)CC1,24.5
10,Cc1cc(C)n2nc(SCC(=O)N/N=C/c3ccccn3)nc2n1,3.74
11,CN(C)CCNC(=O)c1cc2c(s1)-c1ccc(Cl)cc1SC2,-81.1
12,COc1ccc(C2C(=O)N(C3CCCCC3)CC(=O)N2Cc2ccco2)cc1 (stereo not shown),-53.7
13,COC(=O)c1cccc(Nc2ncnc3ccc(C)cc23)c1,-20.9
14,O=C(Cn1ncn2c(cc3ccccc32)c1=O)NCCC1=CCCCC1,7.76
15,O=c1cc(C(F)(F)F)nc(SCc2cccc3ccccc23)[nH]1,24
16,N#Cc1ccc(NC(=O)CN2CCCCCC2)cc1Cl,-21.3
17,O=C(O)C1=C[C@@H](C2CCCCC2)C[C@@H](OCCCCO)O1,9.42
18,O=C(O)CN1CCN(C(c2ccccc2)c2ccccc2)CC1,30.4
19,Cc1nc2ccccc2n1CCOc1ccccc1,6.17
20,COc1ccc2c(c1)[nH]c1c(=O)n(CCN3CCCC3)cnc12,-46.3
21,COCC(=O)N1CCCC(C(=O)c2ccc3c4c(cccc24)CC3)C1 (stereo not shown),-21.2
22,CC(C)c1cccc(C(C)C)c1NC(=O)CN1C(=O)NC2(CCCC2)C1=O,14.8

row,SMILES,"hERG current change (%, negative = inhibition) at 10uM [%]"
1,COC(=O)c1c(S(=O)(=O)NCc2ccccc2)sc(C(=O)O)c1C,6.81
2,CN1C(=O)c2ccc(C(=O)Nc3ccc(Br)cn3)cc2C1=O,7.17
3,CC(=O)OCn1ncc(N2CCOCC2)c(Br)c1=O,16.5
4,COc1ccc(S(=O)(=O)N(C)c2ccc(C(=O)NCc3ccco3)cc2)cc1OC,-9.43
5,O=[N+]([O-])c1ccc(Cl)cc1CN1CCCCCC1,-3.36
6,CCN1CCCC1CN(Cc1cc2ccc(C)cc2[nH]c1=O)C(=S)Nc1ccccc1C(=O)OC (stereo not shown),-85.2
7,O=C(NCc1ccc2c(c1)OCO2)c1ccc(CN2CCc3ccccc3C2)cc1,-52.5
8,CCOC(=O)C1CCN(Cc2nc(-c3ccc(OC)c(OC)c3)no2)CC1,2.83
9,Cc1ccc(-c2nnc(N3CCN(C(=O)c4ccco4)CC3)c3ccccc23)cc1,-75.2
10,Cc1ccc(-c2cc(C(=O)N3CCN(C(=O)c4ccco4)CC3)[nH]n2)cc1C,5.83
11,O=C1CC(N2CCN(c3nc4ccccc4s3)CC2)C(=O)N1c1ccc(F)cc1 (stereo not shown),-53.5
12,COc1ccc(OC)c(NC(=O)c2cc(S(=O)(=O)N(C)C)ccc2N2CCCC2)c1,-68.1
13,Cc1ccc(C(=O)NCCc2nnc3ccc(SCC(=O)Nc4ccccc4F)nn23)cc1,-12.7
14,CCN1CCN(C(=O)CCN2C(=O)c3ccccc3C2=O)CC1,-1.77
15,O=c1c2cc(NC(=S)N3CCCCC3)ccc2nc2n1CCCCC2,-55.7
16,Clc1ccc(CNCc2cccs2)cc1Cl,7.52
17,CCOc1ccc2c(c1)sc(N)[n+]2Cc1cc(C)cc2cccnc12.[Br-],-74.9
18,Cc1cc(C)c(Cn2ncn(-c3ccc(Br)cc3)c2=O)c(C)c1,19.4
19,CCOC(=O)c1cnc2c(C)cc(C)cc2c1Nc1ccc(S(=O)(=O)Nc2ncccn2)cc1,-0.317
20,O=P1(O)C=C(c2ccccc2)OC(c2ccccc2)=C1,23.9
21,O=C(Nc1ccc(C(F)(F)F)cc1)c1cc(-c2cccnc2)nc2ccc(Br)cc12,-16.2
22,O=C(CSc1nc2c(c(=O)n1-c1ccc(Cl)cc1)SCC2)N1CCCC1,-17.4

row,SMILES,"hERG current change (%, negative = inhibition) at 10uM [%]"
1,CCOP(=O)(OCC)C(NC(=O)Nc1cccc(Cl)c1)C(N)=O (stereo not shown),8.47
2,C=CCc1cccc(CNc2cnc3ccccc3c2)c1O,-4.21
3,CC(C)=CCN1CCN(CC#Cc2ccccc2)CC1CCO (stereo not shown),-13
4,CC1(c2ccccc2)NC(=S)N2C1NC(=S)N2c1ccccc1 (stereo not shown),10.2
5,COCCN1CCN(Cc2nc(Cc3ccc(OC)c(OC)c3)no2)CC1,3.84
6,Cc1cnc2c(c1)C(=O)c1ccccc1-2,13.6
7,Cc1nc(C)c(C(=O)C2=C(O)C(=O)N(CCN3CCOCC3)C2c2cccs2)s1 (stereo not shown),5.12
8,Cc1nnc(SCc2ccccc2)nc1/C=C/NOCc1ccc(Cl)cc1Cl,13.9
9,COc1ccc(N2CCN(C(=O)C34CCC(C)(C(=O)C3)C4(C)C)CC2)cc1 (stereo not shown),-0.453
10,CCS(=O)(=O)N1CCN(C(=O)c2cccc3ccccc23)CC1,12.8
11,COc1ccc(N2CCN(S(=O)(=O)c3cc4c5c(c3)C(C)C(=O)N5CCC4)CC2)cc1 (stereo not shown),3.36
12,COc1cccc(-c2nnc(NC(=O)c3ccc4ncsc4c3)o2)c1,-8.13
13,COc1ccc(N2CCN(CCNC(=O)Nc3ccc(Cl)cc3)CC2)cc1,-60.7
14,Cc1ccc(C(=O)OCC(=O)Nc2ccc(F)c(Cl)c2)o1,17
15,O=C(c1ccc2c3c(cccc13)CC2)C1CCCN(C(=O)c2cccnc2)C1 (stereo not shown),-19.4
16,Cc1cccc(CC2CC(=O)N(c3ccc([N+](=O)[O-])cc3)C2=O)c1 (stereo not shown),-53.3
17,CC1(C)CC(=O)C(C=NC2CCCCC2)=C(O)C1,-10.2
18,O=C(CSc1ccc(Cl)cc1Cl)N1CCC(c2nc3ccccc3s2)CC1,-14.5
19,COc1ccccc1-n1nnnc1SCc1cc2c(cc1Br)OCO2,-9.95
20,Cc1ccc(-n2nc(C(=O)N3CCN(C)CC3)c3c4ccccc4n(C)c3c2=O)cc1,5.61
21,CC#CC(=O)N1CCC(CO)(CCc2ccccc2)CC1,1.33
22,O=C(Nc1cccc(C(=O)O)c1)/C(=C\c1ccco1)NC(=O)c1ccccc1Cl,7.53

row,SMILES,"hERG current change (%, negative = inhibition) at 10uM [%]"
1,CCOc1ccc(C2=CSC3=NCCN23)cc1,-4.08
2,CCC1Sc2ccc(S(=O)(=O)CCC(=O)Nc3cc(C)ccn3)cc2NC1=O (stereo not shown),11.9
3,O=C(N/N=C/c1ccsc1)c1ccc2ccccc2n1,-2.2
4,CS(=O)(=O)Nc1ccc(C(=O)Nc2ccc(S(=O)(=O)N3CCCC3)cc2)cc1,-13.7
5,O=C(c1cc2cc([N+](=O)[O-])ccc2oc1=O)N1CCN(C2CCCCC2)CC1,-72.5
6,CCn1cc(C(=O)NC2CCCCCC2)c(=O)c2ccc(C)nc21,-4.88
7,CCOc1ccc(OCC)c(S(=O)(=O)N2CCC(C)CC2)c1,-29.4
8,Cc1ccn(CCNC(=O)C2CCC(=O)N(Cc3ccc(Cl)cc3)C2)n1 (stereo not shown),-3.57
9,O=C(NCCN1CCN(C(=O)c2c(F)cccc2F)CC1)C(=O)Nc1ccc(Cl)cc1,-32.5
10,CN(C)S(=O)(=O)c1cccc(C(=O)Nc2ccc(S(=O)(=O)N3CCCC3)cc2)c1,25.5
11,CCN(c1ccc(OC)cc1)S(=O)(=O)c1ccc2c(c1)CC(C)N2C(=O)C1CC1 (stereo not shown),19.5
12,O=C(COC(=O)c1cc([N+](=O)[O-])ccc1NCCO)Nc1ccc2c(c1)OCO2,5.75
13,O=C(O)c1cccc2c1C(=O)N(CC1CCCO1)C2 (stereo not shown),24.2
14,O=C(Nc1ccc(Cl)cc1)Nc1cccnc1,-50.7
15,O=C(NCCCN1CCOCC1)c1cnn2c(-c3ccccc3)cc(-c3ccccc3)nc12,-41.3
16,O=C(Nc1cc([N+](=O)[O-])ccc1N1CCOCC1)c1cccs1,1.15
17,O=C(c1ccc(Cl)cc1)N1CCC(C(=O)N2CCN(c3ncccn3)CC2)CC1,-56.6
18,Cc1csc(NC(=O)c2ccc3c(=O)n4c(nc3c2)CCCCC4)n1,-80.3
19,O=C1CC(N2CCN(c3nc4ccccc4s3)CC2)C(=O)N1Cc1cccs1 (stereo not shown),-62.3
20,COc1ccc(Cl)cc1NC(=O)CSc1nnc(-c2ccncc2)n1CC1CCCO1 (stereo not shown),-28.2
21,CCOc1c(CNCCCSc2nc(C)cc(C)n2)cccc1OC.Cl,-11.1
22,O=C(c1ccco1)N1CCN(C(=O)c2cn(-c3ccccc3)nc2-c2ccccc2)CC1,-86.5
